Assay: competitive ABPP of pPAFAH versus proteome off-targets – biochemical, gel-based, FP-Rh fluorescence, mouse, HTS hit compounds, selectivity assay for pPAFAH inhibitor project, late-stage follow-up (AID 588773)
Conditions: MW 30 kDa protein, at 10 µM, hits give high values;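 active means inhibition of plasma PAF acetylhydrolase at a set limit or more at 0.1 µM, with tenfold selectivity over all off-targets; inactive means inhibition below the limit or weaker selectivity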

inhibition, inactive:
CCCCOC(=O)c1ccc(OC(=O)N2CCOCC2)cc1 14%
O=C(/C=C/c1cccs1)c1cc(Br)ccc1OC(=O)N1CCOCC1 19%
O=C(CCCSc1ccc(Cl)cc1)Nc1cc(S(=O)(=O)N2CCOCC2)ccc1O 19%
O=C(Oc1ccc(-c2ccccc2)cc1)N1CCOCC1 44%
O=C(Oc1nsnc1N1CCOCC1)N1CCOCC1 35%
O=C(Oc1ccc(-c2ccccc2)cc1)N1CCCCC1 69%
O=C(Oc1ccc(Oc2ccccc2)cc1)N1CCC(O)CC1 5%
